# PubChem BioAssay (EPA / NIEHS)
# The source made the active and inactive calls. Rule for the calls: active = hit-call score of the fitted dose curve at least 0.9, where 1 is the maximum; inactive = score below 0.9.
# How the values were obtained:
# [1] = ATG_ISRE_CIS: Attagene CIS-FACTORIAL HepG2 Assay for human Interferon Regulatory Factor 1 (IRF1) binding to an Interferon-Stimulated Response Element (ISRE) (AID 2282948); settings: HepG2 ISRE cis-reporter (Attagene), mRNA transcription readout; actives raise or lower the signal
# How it was run: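 Read-out: fluorescent RT-PCR products resolved by capillary electrophoresis, reporting endogenous transcription factor activity via ISRE-driven reporter mRNA in transfected HepG2 cells dosed for 24 h; gain or loss fitted relative to DMSO.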
# [2] = ATG_M_32_CIS: Attagene CIS-FACTORIAL HepG2 Assay for M32 Transcription Factor (Internal Marker) (AID 2282949); settings: HepG2 Attagene cis-factorial M32 reporter, mRNA; actives raise or lower the signal;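 note: background control marker of the multiplexed CIS panel rather than a real target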
# How it was run: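 Transient MRTU transfection of HepG2; 24 h compound treatment; TriZol RNA, oligo(dT) RT, reporter PCR, 6-FAM primer extension, HpaI cut, CE. Gain/loss of signal vs DMSO.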
# [3] = biological target: Hypoxia-inducible factor 1-alpha (Homo sapiens) (UniProt Q16665); experiment: ATG_HIF1a_CIS: Attagene CIS-FACTORIAL HepG2 Assay for human Hypoxia Inducible Factor 1 (HIF1A) (AID 2282951); settings: HepG2 Attagene cis-factorial HIF1a reporter transcription; actives raise or lower the signal
# Hypoxia-inducible factor 1-alpha (Homo sapiens), sequence (Q16665 whole entry, looked up): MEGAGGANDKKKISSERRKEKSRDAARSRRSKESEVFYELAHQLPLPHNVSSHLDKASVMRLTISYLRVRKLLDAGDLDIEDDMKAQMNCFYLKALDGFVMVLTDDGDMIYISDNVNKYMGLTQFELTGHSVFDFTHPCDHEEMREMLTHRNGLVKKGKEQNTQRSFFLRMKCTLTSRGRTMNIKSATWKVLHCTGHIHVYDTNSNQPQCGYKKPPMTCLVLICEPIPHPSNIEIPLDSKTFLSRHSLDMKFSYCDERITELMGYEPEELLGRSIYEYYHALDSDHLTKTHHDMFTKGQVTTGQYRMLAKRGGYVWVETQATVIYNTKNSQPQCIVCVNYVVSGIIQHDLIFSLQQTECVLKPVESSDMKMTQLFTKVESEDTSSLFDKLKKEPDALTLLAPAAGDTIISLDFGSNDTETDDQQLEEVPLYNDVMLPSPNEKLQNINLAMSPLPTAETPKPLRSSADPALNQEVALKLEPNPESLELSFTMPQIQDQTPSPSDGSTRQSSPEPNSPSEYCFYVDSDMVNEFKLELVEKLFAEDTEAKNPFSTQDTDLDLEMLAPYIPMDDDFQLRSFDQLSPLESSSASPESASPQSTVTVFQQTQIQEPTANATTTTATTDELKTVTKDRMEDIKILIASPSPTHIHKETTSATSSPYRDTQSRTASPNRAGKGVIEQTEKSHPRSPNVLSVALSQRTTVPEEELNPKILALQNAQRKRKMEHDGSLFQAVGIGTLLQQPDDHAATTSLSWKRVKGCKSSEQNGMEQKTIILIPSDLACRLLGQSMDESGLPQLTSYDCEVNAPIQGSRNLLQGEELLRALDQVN
# How it was run: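 Activity is fitted in both directions relative to DMSO. Reporter transcripts are read by RT-PCR, fluorescent primer extension and capillary electrophoresis after 24 h chemical treatment. The cells are HepG2 carrying transiently transfected cis-element-driven reporter units responding to endogenous factors.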
# [4] = biological target: Hepatocyte nuclear factor 6 (Homo sapiens) (UniProt Q9UBC0); experiment: ATG_HNF6_CIS: Attagene CIS-FACTORIAL HepG2 Assay for human Hepatocyte Nuclear Factor 6 (HNF6) (AID 2282952); settings: HepG2 Attagene cis-factorial HNF6 reporter transcription; actives raise or lower the signal
# Hepatocyte nuclear factor 6 (Homo sapiens), sequence (Q9UBC0 whole entry, looked up): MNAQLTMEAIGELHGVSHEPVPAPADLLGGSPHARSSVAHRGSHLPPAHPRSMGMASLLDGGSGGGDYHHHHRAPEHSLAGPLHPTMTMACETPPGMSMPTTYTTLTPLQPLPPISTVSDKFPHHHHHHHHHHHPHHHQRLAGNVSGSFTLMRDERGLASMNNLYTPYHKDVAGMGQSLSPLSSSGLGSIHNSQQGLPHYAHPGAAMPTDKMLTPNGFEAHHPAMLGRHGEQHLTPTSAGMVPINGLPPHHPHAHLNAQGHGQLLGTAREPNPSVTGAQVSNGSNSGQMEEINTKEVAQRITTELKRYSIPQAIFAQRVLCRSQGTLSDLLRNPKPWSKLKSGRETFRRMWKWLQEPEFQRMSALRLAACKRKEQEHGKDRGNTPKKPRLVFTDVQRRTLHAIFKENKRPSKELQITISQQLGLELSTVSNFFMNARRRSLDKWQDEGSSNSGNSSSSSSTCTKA
# How it was run: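 Endogenous transcription factor activity in human HepG2 liver cells was captured through cis-regulated reporter constructs. After 24 h treatment, reporter mRNA was measured by RT-PCR with capillary electrophoresis, and activity was fitted in both directions relative to DMSO.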
# [5] = biological target: Heat shock factor protein 1 (Homo sapiens) (UniProt Q00613); experiment: ATG_HSE_CIS: Attagene CIS-FACTORIAL HepG2 Assay for human Heat Shock Transcription Factor 1 (HSE) (AID 2282953); settings: HepG2 HSE cis-reporter, Attagene RNA transcription; actives raise or lower the signal
# Heat shock factor protein 1 (Homo sapiens), sequence (Q00613 whole entry, looked up): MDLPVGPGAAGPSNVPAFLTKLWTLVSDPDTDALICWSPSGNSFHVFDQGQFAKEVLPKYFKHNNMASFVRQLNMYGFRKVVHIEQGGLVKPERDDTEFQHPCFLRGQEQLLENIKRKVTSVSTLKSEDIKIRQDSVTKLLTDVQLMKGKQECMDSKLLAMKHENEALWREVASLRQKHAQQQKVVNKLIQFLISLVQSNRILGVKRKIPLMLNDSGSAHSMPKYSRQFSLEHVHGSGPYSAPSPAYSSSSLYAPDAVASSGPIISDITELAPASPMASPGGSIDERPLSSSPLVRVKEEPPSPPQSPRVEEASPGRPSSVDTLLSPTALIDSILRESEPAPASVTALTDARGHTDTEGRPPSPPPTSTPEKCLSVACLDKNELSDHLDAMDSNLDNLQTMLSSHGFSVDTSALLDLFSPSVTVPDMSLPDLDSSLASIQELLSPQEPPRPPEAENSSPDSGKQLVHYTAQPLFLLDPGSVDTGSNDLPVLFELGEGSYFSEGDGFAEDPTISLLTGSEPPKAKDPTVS
# How it was run: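 HepG2 cells transiently transfected with multiple reporter transcription units under cis-regulatory promoter control, measuring endogenous transcription factor activity. After 24 h chemical exposure, reporter mRNA quantified by RT-PCR, fluorescent labelling, HpaI digestion and capillary electrophoresis; bidirectional fit versus DMSO.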
# [6] = ATG_MRE_CIS: Attagene CIS-FACTORIAL HepG2 Assay for human Metal Responsive Element (MRE) (AID 2282954); settings: HepG2 MRE cis-reporter transcription, Attagene multiplex; actives raise or lower the signal
# How it was run: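 RT-PCR/capillary electrophoresis readout of reporter mRNA, 24 h post-dosing, in HepG2 cells transfected with multiplexed cis-regulated reporter constructs. Gain or loss of signal fitted bidirectionally against DMSO baseline.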
# [7] = ATG_PBREM_CIS: Attagene CIS-FACTORIAL HepG2 Assay for human Phenobarbital-responsive Enhancer Module (PBREM) (AID 2282955); settings: HepG2 PBREM cis-reporter, Attagene multiplexed transcription; actives raise or lower the signal
# How it was run: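 Endogenous transcription factor activity was read from reporter transcripts in transiently transfected human HepG2 liver cells after 24 h dosing. RT-PCR products were fluorescently labelled, HpaI-cut and sized by capillary electrophoresis; activity fitted bidirectionally against DMSO baseline.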
# [8] = ATG_M_06_CIS: Attagene CIS-FACTORIAL HepG2 Assay for M06 Transcription Factor (Internal Marker) (AID 2282950); settings: HepG2 Attagene CIS-FACTORIAL M06 internal marker reporter; actives raise or lower the signal
# How it was run: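 HepG2 cells transiently transfected with cis-regulated multiple reporter transcription units were exposed to chemical for 24 h; reporter mRNA was quantified by RT-PCR, 6-FAM primer labelling, HpaI digestion and capillary electrophoresis, fitted bidirectionally against DMSO.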
Compound,outcome [1],outcome [2],outcome [3],outcome [4],outcome [5],outcome [6],outcome [7],outcome [8],AC50 [6],AC50 [1],AC50 [5]
CC(C)=CCCC(C)=CCCC(C)=CCO,inactive,inactive,inactive,inactive,inactive,inactive,inactive,–,–,–,–
O=C(O)COCCN1CCN(C(c2ccccc2)c2ccc(Cl)cc2)CC1 (configuration not stated),inactive,inactive,–,–,inactive,inactive,inactive,inactive,–,–,–
C=O,inactive,inactive,inactive,inactive,–,inactive,–,inactive,–,–,–
Cc1cc(C2(c3cc(C)c(O)cc3C)OS(=O)(=O)c3ccccc32)c(C)cc1O,inactive,inactive,–,inactive,–,inactive,inactive,inactive,–,–,–
CCCCCCCCCCCCCCCCCC(=O)OCC(CC)CCCC (configuration not stated),inactive,inactive,–,inactive,inactive,inactive,inactive,–,–,–,–
Cc1cccc(Nc2ccccc2C(=O)O)c1C,inactive,inactive,–,inactive,inactive,–,inactive,inactive,76.9 µM (active),–,–
O=c1[nH]c(=O)n([C@H]2CCCO2)cc1F,inactive,inactive,–,inactive,inactive,inactive,inactive,inactive,–,–,–
O=C(O)CCCCCCCC(=O)O,inactive,inactive,–,inactive,inactive,inactive,inactive,inactive,–,–,–
CC(CN1c2ccccc2Sc2ccccc21)N(C)C (configuration not stated),inactive,inactive,–,inactive,–,–,inactive,inactive,40.7 µM (active),–,–
CNC[C@H](O)c1cccc(O)c1,inactive,inactive,inactive,inactive,–,inactive,inactive,inactive,–,–,–
O=S(=O)(O)NC1CCCCC1,inactive,inactive,–,inactive,–,inactive,inactive,inactive,–,–,–
CC(C)C(C)(C)C(C)(C)C(C)(C)S,inactive,inactive,–,inactive,inactive,inactive,–,inactive,–,–,–
C=CC(=O)OCC(O)COc1ccccc1 (configuration not stated),–,inactive,–,inactive,–,inactive,inactive,inactive,–,27.4 µM (active),134 µM (active)
CCCOCC(C)O (configuration not stated),inactive,inactive,–,inactive,inactive,inactive,–,–,–,–,–
CC(C)(C)c1cc(CCC(=O)NN)cc(C(C)(C)C)c1O,inactive,inactive,–,inactive,inactive,–,–,inactive,186 µM (active),–,–
C[C@H]1C[C@H]2[C@@H]3CCC4=CC(=O)C=C[C@]4(C)[C@@]3(F)[C@@H](O)C[C@]2(C)[C@@]1(O)C(=O)COP(=O)(O)O,inactive,inactive,inactive,inactive,inactive,inactive,–,–,–,–,–
Cc1ccc2ccccc2n1,inactive,inactive,–,inactive,–,inactive,inactive,inactive,–,–,–
